PubChem BioAssay (NCI)
About 79,000 compounds went through this panel and 15% of them were active in at least one assay; those are over-represented in the sample as a whole. The source made the active and inactive calls. Cut-off read from the data, not from the text of the source: active = growth inhibition above about 70%; inactive = the rest.

Assay: NCI Yeast Anticancer Drug Screen. Data for the rad50EPP+ strain (AID 151);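 note: 0% = growth of vehicle-treated control cultures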
Details: S. cerevisiae rad50 mutant strain, hits give high values
Experimental: Growth inhibition of yeast strains with defined genetic alterations is measured as a screen for potential anti-cancer activity. Selected strains with alterations in DNA damage repair or cell cycle control were exposed to compounds and growth inhibition was measured relative to vehicle treated controls. The strain used in this assay is rad50EPP+

Measured: growth inhibition

OC1(c2ccccc2)C2CC=CC2C1(c1ccccc1)c1ccccc1 (stereo not given)
inactive: at 1.2 µM -7% | at 3.7 µM -1% | at 11.0 µM 2% | at 33.0 µM -5% | at 100.0 µM -5%

C[n+]1c(-c2ccc(/C=N/NC(=O)c3ccc(C(=O)N/N=C/c4ccc(-c5cn6ccccc6[n+]5C)cc4)cc3)cc2)cn2ccccc21
active: at 3.7 µM 86% | at 11.0 µM 94% | at 33.0 µM 94% | at 100.0 µM 94%
inactive: at 1.2 µM 69%

O=[N+]([O-])c1ccc2nc(=S)[nH]n2c1
inactive: at 1.2 µM 0% | at 3.7 µM 6% | at 11.0 µM 20% | at 33.0 µM 46%
active: at 100.0 µM 87%

CC1=NN(C(=O)c2ccccc2O)C(=O)/C1=C/c1ccco1
inactive: at 1.2 µM 9% | at 3.7 µM 45% | at 11.0 µM 49% | at 33.0 µM 48%
active: at 100.0 µM 93%

O=[N+]([O-])c1ccc(/C=C\c2ccc3c(c2)OCO3)c([N+](=O)[O-])c1
inactive: at 1.2 µM 12% | at 3.7 µM 30% | at 11.0 µM 69%
active: at 33.0 µM 84% | at 100.0 µM 78%

O=S(=O)(c1cccc(C(F)(F)F)c1)N1c2ccccc2-n2cccc2C1c1cccnc1 (stereo not given)
inactive: at 1.2 µM -73% | at 3.7 µM -45% | at 11.0 µM -54% | at 33.0 µM -57% | at 100.0 µM -46%

COc1cc([N+](=O)[O-])c2ncccc2c1Br
inactive: at 1.2 µM 11% | at 3.7 µM 16% | at 11.0 µM 29% | at 33.0 µM 36% | at 100.0 µM 24%

Cc1cccc2c(NCCCN(C)C)c3c([N+](=O)[O-])ccc(C)c3nc12
inactive: at 1.2 µM 29% | at 3.7 µM 55%
active: at 11.0 µM 85% | at 33.0 µM 94% | at 100.0 µM 95%
